Our source for the inhibition values is PubChem BioAssay AID743449 (Broad Institute, 2014).

The whole screen tested about 9,900 compounds, of which about 90 (0.9%) were called active. Another 2% or so got no clear call; they are omitted. The entries come from a sample that favours actives as a whole. Values without a mark were called inactive.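 The calls were made as follows: active = mean normalized replicate activity at least 50 and at least half of replicates each reaching 50; inconclusive = only one of the two criteria met; inactive = neither criterion met.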

The assay in a line: reduction of CTGF mRNA in DLD1 cells – DLD1 colon cancer cells, RT-qPCR, single point, primary screen (AID 743449).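 Also: 0% = neutral control wells and 100% = dasatinib control wells; higher means stronger suppression of CTGF expression like dasatinib.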 The following applies: 24 h, at 12.5 µM, hits give high values. (In general: Quantitative PCR measures a nucleic acid by following its amplification.)
Consider `C[C@@H]1CN([C@H](C)CO)C(=O)CCCn2nncc2CO[C@@H]1CN(C)Cc1cccc(C(F)(F)F)c1`, for which the inhibition (in general, the relative decrease from the control value, in per cent) is 61.3% (active).
In the case of `C[C@H]1CN([C@@H](C)CO)C(=O)c2cccc(NC(=O)c3ccc(-c4nccs4)cc3)c2O[C@H]1CN(C)C(=O)Nc1ccc(C(F)(F)F)cc1`, the inhibition was 11.6%.
In the case of `O=C(CC1CC1)N1CC(=O)N2[C@@H](CO)[C@H](c3ccc(/C=C/c4ccccc4)cc3)[C@@H]2C1`, the inhibition was 52.4% (active).
Consider `COc1ccccc1C#Cc1ccc([C@H]2[C@H](CO)N3CCCCN(C(=O)C4CCC4)C[C@@H]23)cc1`, for which the inhibition is 68.7% (active).
Turning to `C[C@@H]1CN([C@H](C)CO)C(=O)c2ccccc2-c2ccccc2CO[C@@H]1CN(C)Cc1cccc2c1OCCCO2`, the inhibition was 59.4% (active).
The figure for `CC(C)(C)S(=O)N1Cc2cc(C(=O)NCc3ccc4c(c3)OCO4)nc(-c3cccc(-c4cc5ccccc5o4)c3)c2[C@H]1CCO` (some centres undefined) is 20.7%; for `COc1ccccc1C#Cc1ccc([C@@H]2[C@H]3CN(C(=O)C4CCC4)CCCCN3[C@H]2CO)cc1` it is 14.7%.
For the molecule `COc1cccc(C#Cc2ccc3c(c2)O[C@H](CN(C)C(=O)CN2CCOCC2)[C@H](C)CN([C@@H](C)CO)S3(=O)=O)c1`, the inhibition is 22.3%.
With `CC(C)(C)[S@@](=O)N1Cc2cc(C(=O)NCCc3ccncc3)nc(-c3cccc(-c4cccc(C#N)c4)c3)c2[C@H]1CCO`, the inhibition is 67.3% (active).
As for `COCC(=O)N1[C@H](CO)[C@@H](c2ccccc2)C12CN(C(=O)c1ccccc1)C2`, the inhibition was -0.941%.
As for `COc1cccc(CNC(=O)[C@H]2[C@H](CO)[C@H]3Cn4c(ccc(-c5cncnc5)c4=O)[C@H]3N2C)c1`, the inhibition was 1.36%.
Consider `COc1cccc(NC(=O)N[C@H]2CC[C@@H](CC(=O)N3CCN(C)CC3)O[C@@H]2CO)c1`, for which the inhibition is -6.95%.
Regarding `O=C(Nc1ccccc1)[C@@H]1[C@@H](CO)[C@@H]2Cn3c(cccc3=O)[C@H]1N2C(=O)c1ccc(F)cc1`, the inhibition is 51.2% (active).
With `CC(C)(C)[S@](=O)N1Cc2cc(C(=O)NCc3ccccn3)nc(-c3cccc(-c4ccccc4F)c3)c2[C@@H]1CCO`, the inhibition is 53% (active).
As to `COc1ccc(CN(C)C[C@H]2Oc3ccc(NC(=O)Nc4ccc5c(c4)OCO5)cc3CC(=O)N([C@@H](C)CO)C[C@H]2C)cc1`, the inhibition was 57.9% (active).
In the case of `COc1ccccc1-c1cccc(-c2nc(C(=O)NCc3ccncc3)cc3c2[C@@H](CCO)N([S@](=O)C(C)(C)C)C3)c1` it was 20%; in that of `COc1cccc(S(=O)(=O)N[C@H]2CC[C@H](CC(=O)NC3Cc4ccccc4C3)O[C@H]2CO)c1`, 3.79%.
In the case of `COc1ccc2c3c(n(C)c2c1)[C@@H](CO)N(Cc1ccncc1)CC31CN(C(=O)Nc2cccc(F)c2)C1` it was 52.9% (active); in that of `C[C@H]1CN([C@@H](C)CO)C(=O)c2cc(NC(=O)C3CC3)ccc2O[C@@H]1CN(C)S(=O)(=O)c1ccccc1`, -17.4%.
In the case of `C[C@@H]1CN([C@H](C)CO)C(=O)c2cc(C#Cc3ccccc3)cnc2O[C@@H]1CN(C)C(=O)c1ccccc1`, the inhibition was 14.1%.
Consider `OC[C@@H]1[C@H](c2ccc(C#Cc3ccccc3F)cc2)[C@@H]2CN(CC3CCOCC3)CCCCN12`, for which the inhibition was -33.6%.
Turning to `COc1ccc(NC(=O)N2CCCCN3[C@@H](CO)[C@H](c4ccc(-c5ccccc5F)cc4)[C@@H]3C2)cc1`, the inhibition is 59.6% (active).
In the case of `O=C(Nc1ccc(C(F)(F)F)cc1)Nc1ccc2c(c1)[C@@H]1C[C@H](CC(=O)N3CCc4ccccc4C3)O[C@H](CO)[C@@H]1O2` it was -58%; in that of `O=C(C1CCOCC1)N1CC[C@@H]2[C@@H](CO)Nc3ccc(-c4cccc(F)c4)cc3[C@@H]21`, -12.5%.
As to `COCC(=O)N1[C@H](CO)[C@H](c2ccc(C#Cc3ccccc3F)cc2)[C@@H]1C#N`, the inhibition was 5.53%.
With `CC(C)[C@@H]1C(=O)N[C@H](c2cccc(Cl)c2)CC=CC[C@@H](C)Oc2ccccc2C(=O)N1C` (mixture of isomers), the inhibition is 14.5%.
Consider `COc1ccc(-c2ccc([C@H]3[C@H](CO)N4C(=O)CN(Cc5ccccc5)C[C@@H]34)cc2)cc1`, for which the inhibition was -9.55%.
Consider `CN1C(=O)c2cc(NS(=O)(=O)c3ccccc3F)ccc2OC[C@H]2O[C@H](CC(=O)NC3Cc4ccccc4C3)CC[C@H]21`, for which the inhibition is -1.53%.
Consider `COc1ccc(CN(C)C[C@@H]2Oc3ccc(NC(=O)Nc4ccc5c(c4)OCO5)cc3CC(=O)N([C@@H](C)CO)C[C@H]2C)cc1`, for which the inhibition is 13.9%.
Consider `C[C@@H]1CN([C@@H](C)CO)C(=O)c2ccccc2-c2ccccc2CO[C@@H]1CN(C)Cc1cccc2c1OCCCO2`, for which the inhibition is 14.7%.
For the molecule `C[C@@H]1CN([C@@H](C)CO)C(=O)Cc2cc(NC(=O)C3CCCCC3)ccc2O[C@@H]1CN(C)Cc1ccc(Cl)c(Cl)c1`, the inhibition is 50.3% (active).
With `CCCC(=O)N1CC2(C1)CN(CC1CC1)[C@@H](CO)c1[nH]c3cc(OC)ccc3c12`, the inhibition was -16.5%.
In the case of `C/C=C/c1ccc([C@@H]2[C@H](CO)N(CC3CCCC3)C23CN(S(=O)(=O)CC)C3)cc1` it was -25.3%; in that of `C[C@H]1CN([C@@H](C)CO)C(=O)c2ccccc2-c2ccccc2CO[C@@H]1CN(C)C(=O)[C@H](Cc1ccccc1)N(C)C`, -17.8%; in that of `CCC(=O)N1CC2(C1)[C@H](c1ccc(-c3ccc(F)cc3)cc1)[C@H](CO)N2C(C)=O`, 5.26%.
In the case of `O=C(C[C@H]1C[C@@H]2c3cc(NC(=O)C4CCC4)ccc3O[C@@H]2[C@H](CO)O1)NC1CCCC1` it was -3.69%; in that of `C[C@H]1CN([C@@H](C)CO)C(=O)c2ccccc2-c2ccccc2CO[C@@H]1CN(C)S(=O)(=O)c1cn(C)cn1`, -12.7%; in that of `C[C@@H]1CN([C@H](C)CO)S(=O)(=O)c2ccc(C#Cc3cccc(F)c3)cc2O[C@@H]1CN(C)S(=O)(=O)c1cn(C)cn1`, 72.6% (active).
In the case of `COc1ccc([C@@H]2C/C=C\C[C@@H](c3ccc4c(c3)OCO4)NC(=O)[C@H](c3ccccc3)CC(=O)N2)c(OC)c1`, the inhibition was 31%.
For the molecule `COc1cccc(-c2ccc([C@H]3[C@H](C#N)N(C(=O)Cc4ccncc4)[C@H]3CO)cc2)c1`, the inhibition was -33.7%.
For `COc1ccc(NC(=O)N2CCCCN3[C@H](C2)[C@@H](c2ccc(-c4ccccc4F)cc2)[C@@H]3CO)cc1`, the inhibition was -27.6%.
The figure for `O=C(C[C@H]1CC[C@H]2[C@@H](COC[C@@H](O)CN2C(=O)c2ccc3c(c2)OCO3)O1)NC1CCC1` is 11%.
For the molecule `C[C@H](CO)N1C[C@H](C)[C@H](CN(C)Cc2cccnc2)Oc2ncc(-c3ccc(C#N)cc3)cc2C1=O`, the inhibition was 10.9%.
In the case of `O=C(CC1CC1)N1CC(=O)N2[C@H](C1)[C@@H](c1ccc(/C=C/c3ccccc3)cc1)[C@@H]2CO`, the inhibition was 16.9%.
Regarding `COc1cccc(NC(=O)C[C@@H]2CC[C@@H]3[C@@H](COc4ccc(NC(=O)C5CC5)cc4C(=O)N3C)O2)c1`, the inhibition was -24.6%.
`C[C@H]1CN([C@@H](C)CO)C(=O)c2cc(NS(=O)(=O)c3cn(C)cn3)ccc2O[C@H]1CN(C)S(=O)(=O)c1ccc(F)cc1`: the inhibition is -21.9%.
For the molecule `O=C(Nc1ccc(F)cc1)N1CC(=O)N2[C@H](CO)[C@@H](c3ccc(C#Cc4cccnc4)cc3)[C@@H]2C1`, the inhibition is -8.94%.
For the molecule `Cc1ccc(S(=O)(=O)N2CC[C@@H]3[C@H](CO)Nc4ccc(-c5cccc(C(=O)N(C)C)c5)cc4[C@@H]32)cc1`, the inhibition is -15%.
For the molecule `CCCC(=O)N1CCC2(CC1)CN[C@@H](CO)c1[nH]c3cc(OC)ccc3c12`, the inhibition is -5.58%.
As to `CCCNC(=O)N1[C@@H](C#N)[C@@H](c2ccc(C#Cc3cccc(F)c3)cc2)[C@@H]1CO`, the inhibition was 40.6%.
As for `COc1ccccc1C(=O)Nc1ccc2c(c1)C(=O)N(C)C[C@@H](OC)[C@@H](C)CN(C(C)=O)[C@@H](C)CO2`, the inhibition was -6.31%.
For the molecule `CO[C@H](CN(C)S(=O)(=O)c1ccc(C)cc1)[C@@H](C)CN([C@@H](C)CO)S(=O)(=O)c1cccc(Cl)c1`, the inhibition is 6.82%.
The figure for `NCC[C@H]1CC[C@H](NC(=O)NC2CCCCC2)[C@@H](CO)O1` is 23.6%; for `CC(C)NC(=O)N[C@@H]1CC[C@H](CC(=O)NCCCN(C)C)O[C@@H]1CO` it is 50.2% (active).
In the case of `O=C(C[C@@H]1CC[C@@H](NC(=O)C2CCOCC2)[C@@H](CO)O1)NCC1CCCCC1` it was -39.2%; in that of `COc1ccc2c3c(n(C)c2c1)[C@@H](CO)N(S(C)(=O)=O)CC31CCN(Cc2nccs2)CC1`, 14%.
In the case of `O=C(Nc1ccc2c(c1)[C@@H]1C[C@H](CC(=O)N3CCc4ccccc4C3)O[C@H](CO)[C@@H]1O2)c1ccc2c(c1)OCO2`, the inhibition is -19.3%.
For `CC(C)NC(=O)N[C@@H]1CC[C@@H](CC(=O)NCCCN(C)C)O[C@H]1CO`, the inhibition is 1.3%.
Turning to `C[C@H]1CN([C@@H](C)CO)C(=O)c2ccccc2-c2ccccc2CO[C@H]1CN(C)Cc1ccccc1C(F)(F)F`, the inhibition was 12.5%.
As to `O=C(Nc1ccc2c(c1)[C@@H]1C[C@H](CC(=O)N3CCc4ccccc4C3)O[C@@H](CO)[C@@H]1O2)c1ccc2c(c1)OCO2`, the inhibition was -4.94%.
`COc1ccc(S(=O)(=O)N(C)C[C@H]2Oc3ccc(NC(=O)Nc4ccc(C(F)(F)F)cc4)cc3C(=O)N([C@@H](C)CO)C[C@@H]2C)cc1`: the inhibition was -95.1%.
The figure for `CO[C@@H]1CN(C)C(=O)c2cc(NS(=O)(=O)c3cccc(Cl)c3)ccc2OC[C@H](C)NC[C@@H]1C` is 4.93%; for `CCCC(=O)N1CCC2(CC1)CN[C@H](CO)c1[nH]c3cc(OC)ccc3c12` it is 2.25%; for `CCCC(=O)Nc1ccc2c(c1)C(=O)N(C)[C@H]1CC[C@@H](CC(=O)N3CCCCC3)O[C@@H]1CO2` it is -2.53%.
On to `CCS(=O)(=O)Nc1ccc2c(c1)C(=O)N(C)[C@H]1CC[C@@H](CC(=O)N3CCN(C)CC3)O[C@H]1CO2`, for which the inhibition was 15.7%.
On to `C[C@@H]1CCCCO[C@H](CN(C)C(=O)Nc2ccccc2)[C@H](C)CN([C@@H](C)CO)C(=O)c2cc(NC(=O)Nc3ccccc3)ccc2O1`, for which the inhibition was 0.777%.
In the case of `N#C[C@@H]1[C@H](c2ccc(-c3cccc(F)c3)cc2)[C@@H](CO)N1C(=O)CN1CCOCC1`, the inhibition was 0.153%.
As for `CC(C)[C@H]1CC=CC[C@@H](C)Oc2ccccc2C(=O)N(C)[C@H](C(C)C)C(=O)N1` (mixture of isomers), the inhibition is 34.9%.
Consider `COc1ccc(NC(=O)N2CCCCN3[C@H](CO)[C@H](c4ccc(-c5ccccc5F)cc4)[C@H]3C2)cc1`, for which the inhibition is -50.7%.
In the case of `Cc1ccc(S(=O)(=O)N[C@H]2C=C[C@H](CC(=O)NCc3ccc(Cl)c(Cl)c3)O[C@H]2CO)cc1` it was 52.5% (active); in that of `CO[C@@H](CN(C)S(=O)(=O)c1ccc(C)cc1)[C@H](C)CN([C@@H](C)CO)S(=O)(=O)c1cccc(Cl)c1`, 78.9% (active).
